D2 antag = HTS Assay for Allosteric Antagonists of the Human D2 Dopamine Receptor: Primary Screen for Antagonists; actives 2% (n = 340,000); HEK293 TREx D2 cells, calcium flux, dopamine EC80; D(2) dopamine receptor (Homo sapiens), P14416; AID 485344, 2010; inhibition, % at 10 µM; in the data active = inhibition above about 30%; inactive = below that, where a call was filed; note: 0% is about no effect
Target sequence (P14416 whole entry, looked up): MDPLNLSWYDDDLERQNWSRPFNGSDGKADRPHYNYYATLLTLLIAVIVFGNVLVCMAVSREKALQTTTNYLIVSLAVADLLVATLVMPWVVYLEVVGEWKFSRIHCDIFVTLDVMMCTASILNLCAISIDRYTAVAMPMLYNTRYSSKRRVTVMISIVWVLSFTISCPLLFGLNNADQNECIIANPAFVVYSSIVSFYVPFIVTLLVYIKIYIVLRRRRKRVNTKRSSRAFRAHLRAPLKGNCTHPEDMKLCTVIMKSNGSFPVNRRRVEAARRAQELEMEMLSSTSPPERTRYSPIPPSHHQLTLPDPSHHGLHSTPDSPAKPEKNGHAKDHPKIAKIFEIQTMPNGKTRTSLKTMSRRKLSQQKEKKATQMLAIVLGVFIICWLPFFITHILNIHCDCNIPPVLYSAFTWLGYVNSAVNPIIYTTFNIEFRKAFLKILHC
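Tetracycline-induced HEK293 TREx cells expressing D2 receptor forced-coupled to calcium signalling, loaded with no-wash calcium dye. Compounds added and calcium flux read 180 s, then dopamine added at EC80 and read a further 180 s.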
D2 PAM-1 = Beta-Arrestin HTS for Positive Allosteric Modulators of the Human D2 Dopamine Receptor: Potentiators; AID 624464, 2012; actives 0.23% (n = 360,000); D(2) dopamine receptor (Homo sapiens), P14416; potentiation, % (concentration not given with the values); DiscoveRx D2 beta-arrestin cells, luminescence, 90 min; 100% = 57 uM dopamine signal; in the data active = potentiation above about 50%
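D2 cells co-treated with compound plus 50 nM dopamine (EC20) for 90 min at 37 deg C to detect potentiation. Beta-arrestin recruitment was read as enzyme-fragment luminescence after 1 h at ambient temperature. Full response was set by 57 uM dopamine.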
D2 ag-1 = HTS Assay for Allosteric Agonists of the Human D2 Dopamine Receptor: Primary Screen for Agonists; actives 0.53% (n = 340,000); HEK293 T-REx D2 cells, calcium flux agonist mode; AID 485358, 2010; activation, % at 2 µM; D(2) dopamine receptor (Homo sapiens), P14416;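 active = activation over 3 SD above normal in the single-dose calcium agonist read, cut at about 30% in these data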; note: 0% is about no effect
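In this primary screen, compounds producing a positive calcium signal within 180 s of addition to tetracycline-induced, force-coupled HEK293 Trex D2 cells are flagged; cells are dye-loaded with a no-wash calcium kit beforehand.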
D2 PAM-2 = HTS Assay for Positive Allosteric Modulators of the Human D2 Dopamine Receptor: Primary Screen for Potentiators; D(2) dopamine receptor (Homo sapiens), P14416; HEK293 T-REx D2, calcium flux, EC20 dopamine potentiation; AID 485347, 2010; potentiation, % at 10 µM; actives 0.34% (n = 340,000);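 active = potentiation over 3 SD above the plate norm, cut at about 30% in these data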; note: 0% is about no effect
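Using a no-wash calcium dye in inducible, force-coupled HEK293 Trex cells expressing D2, we tracked fluorescence each second for 180 s after compound, then for 180 s after EC20 dopamine to detect augmented signalling.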
D2 ag-2 = Beta-Arrestin HTS for Positive Allosteric Modulators of the Human D2 Dopamine Receptor: Agonists. AID 624465, 2012. DiscoveRx PathHunter D2 beta-arrestin, luminescence, 90 min; 100% = 57 uM dopamine signal. actives 0.084% (n = 360,000). D(2) dopamine receptor (Homo sapiens), P14416. activation, % (concentration not given with the values); in the data active = activation above about 40%
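DiscoveRx PathHunter D2 beta-arrestin cells (2,100/well) attached overnight, then compound-stimulated 90 min at 37 C in HBSS/10 mM HEPES/0.1% Tween-20 buffer; beta-galactosidase complementation read by luminescence after 1 h at ambient temperature. Dopamine 57 uM final (EC100) as control.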
Numbers without * were called inactive; ? = inconclusive; nt = no result shown; ! = not confirmed by another sample. Sampled rows, rich in hits. Any-hit rate of the full collection: about 2.4%.

SMILES	D2 antag	D2 PAM-1	D2 ag-1	D2 PAM-2	D2 ag-2
CCOc1ccccc1CNC(=O)Cn1ncn2nc(-c3cccs3)cc2c1=O	nt	nt	0.2	19.0	nt
O=S(=O)(c1ccc(N=C2NN=C(c3cc(F)ccc3F)CS2)cc1)N1CCOCC1	17.9	15.5	0.0	30.1*	-3.2
COc1ccc(CN2CCN(c3ccccc3OC)CC2)c(OC)c1	91.2*	-63.7	0.2	-21.4	-1.4
NC(=O)c1ccccc1NC(=O)C1CCCN(c2ncnc3onc(-c4ccc(F)cc4)c23)C1 (stereo unspecified)	nt	nt	-0.6	3.0	nt
COc1cccc(NC(=O)C2CC(=O)N(Cc3ccco3)C2)c1 (stereo unspecified)	36.6*	-0.6	0.7	-1.3	-5.6
CCCCNc1c2c3c(cccc3n(C)c1=O)C(=O)c1ccccc1-2	11.1	-5.6	92.8*	-12.1	-0.2
CCOc1ccccc1C(O)C1=CC(=O)c2ccccc2C1=O (stereo unspecified)	nt	57.6*	nt	nt	1.5
Cc1ccc(CN(C(=O)COc2ccccc2[N+](=O)[O-])c2ccccn2)cc1	nt	nt	nt	-27.2	nt
Cc1ccccc1C(=O)Nc1cccc(C(=O)Nc2ccccc2C(=O)O)c1	2.5	18.5	0.5	33.3*	2.9
CCc1c(C)nc2nncn2c1Nc1ccc(C(C)C)cc1	nt	nt	-1.0	-4.6	nt
CC1(C)Cc2c(c(N3CCOCC3)nc3sc(C(N)=O)c(N)c23)CO1	-9.0	0.3	-0.2	9.9	-3.7
COc1cc(C(=O)NC2CC3CCCC(C2)N3Cc2ccccc2)cc(OC)c1OC (stereo unspecified)	83.7*	-7.3	-0.8	-31.9	-2.1
Cc1ccc(OCC(O)CN2CCN(CC(O)COc3ccc(C)cc3)CC2)cc1 (stereo unspecified)	9.4	-25.6	0.7	6.1	-1.0
CC(C)(C)NC(=O)CC1C[C@H](C(=O)N2CCCCC2)[C@@]2(CCc3ccccc3)c3[nH]c4ccccc4c3CCN2C1=O (stereo partly specified)	nt	nt	nt	nt	-3.3
CN(C)C=NC(=O)c1cc(C(=O)c2ccccc2)c[nH]1	33.2*	-1.2	0.0	-0.4	-1.6
Cc1ccccc1-n1nnnc1SCC(=O)c1c(N)n(C)c(=O)n(C)c1=O	17.9	-2.2	10.3	12.3	0.8
CN(C(=O)CSc1nc(N)c2c3c(sc2n1)CSC(C)(C)C3)c1ccccc1	7.2	-19.9	-1.1	18.5	-2.5
Cc1ccc(-c2csc(-c3nc(-c4ccc(Br)s4)cs3)n2)cc1	nt	nt	0.4	-2.3	nt
O=C1CC(=O)Nc2cc(S(=O)(=O)NCc3cccs3)ccc2N1	-5.5	-10.5	0.7	9.6	-1.5
CS(=O)(=O)c1ccc2nc(NC(=O)c3cc([N+](=O)[O-])cc([N+](=O)[O-])c3)sc2c1	7.0	99.2*	0.5	0.9	?
CCOc1ccc(N2CC(C(=O)NCc3ccc4c(c3)OCO4)CC2=O)cc1 (stereo unspecified)	36.0*	-16.4	-0.2	4.6	-4.0
COC(=O)c1ccc(NC(=O)CCNS(=O)(=O)c2cccc3nsnc23)cc1	nt	nt	-0.1	4.8	nt
Fc1ccccc1OCCCN1CCOCC1	31.1*	-9.6	0.5	2.2	-2.2
COC(=O)c1[nH]c2cc(OC)ccc2c1NC(=O)CCN1CCN(c2ccccc2)CC1	63.2*	-10.6	-0.6	-22.1	-0.4
O=C1C(=O)c2ccccc2C(O)=C1c1cccc([N+](=O)[O-])c1	48.1*	-19.4	0.6	11.7	-9.6
SMILES	D2 antag	D2 PAM-1	D2 ag-1	D2 PAM-2	D2 ag-2
COc1ccc(-n2ncc3c2ncn2nc(COc4ccc(Cl)cc4)nc32)cc1	nt	nt	1.0	8.8	nt
Cc1nc(N)sc1C(=O)N/N=C/c1ccccc1[N+](=O)[O-]	33.0*	nt	1.2	5.5	nt
CC(C)C(NC(=O)c1ccc(C(C)(C)C)cc1)C(=O)Nc1cccc(S(N)(=O)=O)c1 (stereo unspecified)	-12.5	-41.8	-1.0	37.2*	-0.9
COC(=O)C1=C(O)/C(=C\c2cc(C)n(-c3ccccc3C)c2C)N=C1C	32.1*	-23.0	0.0	13.4	-0.1
CCOC(=O)c1nc(N2CCN(c3ccc(F)cc3)CC2)c2c(C)noc2n1	nt	nt	nt	-4.7	nt
Cc1ccc(C)c(OCCC(=O)NNC(=O)c2ccncc2)c1	43.4*	-15.1	-0.6	-0.5	-2.1
COc1cc(NC(=O)C(CC(C)C)NS(=O)(=O)c2ccc3c(c2)oc(=O)n3C)c(C(=O)O)cc1OC (stereo unspecified)	nt	nt	0.5	1.6	nt
CCc1ccc(-c2nc(CN3CCCC(C(=O)NCc4ccccc4Cl)C3)c(C)o2)cc1 (stereo unspecified)	nt	nt	1.3	nt	nt
Cc1cccc(NC(=O)c2c(C)nc3ccccn23)c1	40.1*	-2.9	0.2	0.1	-2.1
Cc1ccc(C(=O)c2cn(CC(=O)Nc3ccc4c(c3)OCCO4)c3nc(C)ccc3c2=O)cc1	nt	nt	-1.0	0.2	nt
Cc1ccc(-c2nnn(CC(=O)N(c3ccccc3)C(C(=O)NC3CCCC3)c3ccco3)n2)o1 (stereo unspecified)	32.8*	-5.5	0.5	16.5	0.4
CCCC(C)c1nnc(NC(=O)CCS(=O)(=O)Cc2ccccc2)s1 (stereo unspecified)	-14.9	-7.3	0.5	-9.1	-7.6
Cn1c(=O)oc2cc(S(=O)(=O)N3CCC4(CC3)OCCO4)ccc21	3.6	2.1	1.8	-1.1	0.4
CC1CCN(CC(=O)Nc2ccc(S(=O)(=O)NC3CC3)cc2)CC1	8.2	-13.4	-0.5	-7.7	-2.4
Cc1cccc(NC(=O)c2c(NC(=O)c3ccco3)sc3c2CCC(C(C)(C)C)C3)c1 (stereo unspecified)	nt	nt	0.5	11.2	nt
Cc1ccc2sc(NC(=O)C3CC3)nc2c1C	6.7	-8.4	0.3	36.1*	-0.7
COc1cc(NC(=O)c2cc(-c3ccco3)on2)cc(OC)c1OC	33.1*	-16.1	-2.0	-18.9	-2.2
O=C(Nc1ccc(C(=O)OCc2cc(=O)n3c4c(sc3n2)CCCC4)cc1)c1ccc(Cl)cc1	nt	nt	1.1	2.1	nt
CCN(CC)c1ccc(NC(=O)c2cccc(OC)c2)c(C)c1	2.8	-8.1	0.0	9.7	-2.8
Cc1ccc(NC(=O)Cn2nc(C(F)(F)F)c3c2CCC3)cc1C	nt	nt	-1.0	3.6	nt
CCN(Cc1ccccc1)C(=O)COC(=O)CNC(=O)c1ccc(C)s1	4.4	-12.5	-0.4	2.3	-0.6
CC(C)(C)c1ccc(-n2ncc3c2CCCC3NC(=O)c2ccco2)cc1 (stereo unspecified)	nt	-19.6	nt	nt	-2.9
CN1CCN(c2oc(-c3cccs3)nc2S(=O)(=O)c2ccccc2)CC1	-35.4	-38.1	0.3	-24.6	-5.8
Cc1ccc(C)c(N2CCN(C(=O)CCS(=O)(=O)c3cc(Br)cc4c3N(C(=O)C3CC3)CC4)CC2)c1	nt	nt	-0.3	1.0	nt
